# PubChem BioAssay (NCATS)
# “And” between values parts separate entries of the source, which are not always exact repeats. Identical values can stand only once. Values without a mark were called inactive. Calls come from the whole dose curve; as a rule, active = well fitted activation curve with a large enough effect; inconclusive = small, poorly fitted or top-dose-only effect; inactive = flat fitted curve, though single readings scatter.
# Biological target: Peroxisome proliferator-activated receptor alpha (Homo sapiens) (UniProt Q07869)
# Test: qHTS assay for small molecule agonists of the peroxisome proliferator-activated receptor alpha (PPARalpha) signaling pathway (AID 651778); note: % of control where 0% means no effect
# Conditions: PathHunter PPARalpha complementation, chemiluminescence, 6 h; active compounds read high
# Outline: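 Enzyme-fragment complementation assay in which ligand-bound PPARalpha translocates and forms an active enzyme that generates chemiluminescence. Cells were plated overnight, exposed to compound for 6 hr at 37 C, and then given detection reagent for 60 min at room temperature.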
# Sequence of Peroxisome proliferator-activated receptor alpha (Homo sapiens) (Q07869 whole entry, looked up): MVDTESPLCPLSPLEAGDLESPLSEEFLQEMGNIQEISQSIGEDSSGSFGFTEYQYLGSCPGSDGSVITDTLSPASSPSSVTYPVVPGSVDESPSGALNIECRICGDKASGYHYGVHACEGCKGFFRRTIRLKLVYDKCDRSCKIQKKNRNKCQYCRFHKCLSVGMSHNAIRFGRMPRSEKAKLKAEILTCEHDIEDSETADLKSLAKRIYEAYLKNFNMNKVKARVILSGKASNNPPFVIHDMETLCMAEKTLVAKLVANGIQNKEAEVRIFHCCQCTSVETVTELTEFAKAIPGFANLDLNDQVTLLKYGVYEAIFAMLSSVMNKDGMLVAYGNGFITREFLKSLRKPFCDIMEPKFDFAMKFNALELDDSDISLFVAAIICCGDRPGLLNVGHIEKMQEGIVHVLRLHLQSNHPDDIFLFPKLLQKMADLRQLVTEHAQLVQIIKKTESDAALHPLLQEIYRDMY
row,SMILES,max response
1,Nc1ccc([As](=O)(O)O)cc1,-1.85%
2,CC(C)NC(C)C,0.708%
3,NCCc1ccc(O)cc1,-1.42%
4,CC(C)c1cccc(C(C)C)c1O,-5.67%
5,Nc1ccccc1C(=O)O,0.553%
6,CCC(C)(C)c1ccc(O)cc1,5.88% and -1.73%
7,C[C@]12CCC(=O)C=C1CC[C@@H]1[C@@H]2CC[C@]2(C)C(=O)CC[C@@H]12,-0.773% and -1.33%
8,O=C1c2ccccc2C(=O)C1C(=O)C(c1ccccc1)c1ccccc1,-1.83%
9,O=C(O)CCCc1ccc(N(CCCl)CCCl)cc1,0.105% and -1.89%
10,Nc1nc(N)nc(NC2CC2)n1,-0.264%
11,CC1(C)C(C=C(Cl)Cl)C1C(=O)OC(C#N)c1cccc(Oc2ccccc2)c1 (stereo not drawn),-4.65%
12,COc1cc(OC)c(OC)cc1C=O,0.405%
13,COP(=S)(OC)SCN1C(=O)c2ccccc2C1=O,-0.635%
14,CCOP(=S)(OCC)Oc1ccc2c(C)c(Cl)c(=O)oc2c1,-4.26%
15,C[C@]12CCC(=O)C=C1CC[C@@H]1[C@@H]2CC[C@@]2(C)[C@H]1CC[C@]2(C)O,7.27%
16,CN1C[C@H](C(=O)N[C@]2(C)O[C@@]3(O)[C@@H]4CCCN4C(=O)[C@H](Cc4ccccc4)N3C2=O)C=C2c3cccc4[nH]cc(c34)C[C@H]21,-3.76% and -6.49%
17,Oc1ccc(Cl)cc1,0.582%
18,CCCC(C)(COC(N)=O)COC(N)=O,-0.626% and -5.23%
19,O=P1(N(CCCl)CCCl)NCCCO1 (stereo not drawn),7.32% and -1.68%
20,C[C@]1(O)CC[C@H]2[C@@H]3CCC4=CC(=O)CC[C@]4(C)[C@@]3(F)[C@@H](O)C[C@@]21C,3%
21,COC(=O)C(c1ccccc1)C1CCCCN1 (stereo not drawn),-1.82% and 0.192%
22,COP(=S)(OC)Oc1cc(Cl)c(Cl)cc1Cl,-0.715%
23,Clc1ccc(C(c2ccc(Cl)cc2)C(Cl)(Cl)Cl)cc1,4.34% and 1.18%
24,[N-]=[N+]=CC(=O)OC[C@H](N)C(=O)O,0.305%
25,O=C1c2ccccc2C(=O)c2ccccc21,0.92%
26,CCOC(=O)CC(SP(=S)(OC)OC)C(=O)OCC (stereo not drawn),-2.48% and 0.447% and -3.85%
27,Nc1ccccc1,7.46%
28,COP(=S)(OC)Oc1ccc(SC)c(C)c1,6.43% and 7.61%
